# Experimental data from PubChem BioAssay.
# The source made the active and inactive calls.
# Key:
# [1] = compounds binding Alexa647 anti-His antibody – biochemical, small-molecule microarray, 635 nm fluorescence, artefact control for SMM control protein annotation, primary screen (AID 1128); conditions: higher = more signal;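 note: score merges feature fluorescence with signal-to-noise for each printed compound spot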
# [2] = system: Human papillomavirus type 1a E7 protein (residues 1-88); test: HPV1a E7 small-molecule binders, primary screen, biochemical, small-molecule microarray, residues 1-88, 635 nm (AID 1129); conditions: small-molecule microarray binding, fluorescence 635 nm; higher = more signal
# [3] = molecular target: Focal adhesion kinase 1 (Homo sapiens) (UniProt Q05397); test: PTK2 protein binding on printed compound slides – biochemical, small-molecule microarray, 635/667 nm fluorescence, BSA, DTT, primary screen (AID 1130); conditions: 635 nm fluorescence, higher = more signal;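 note: composite of spot emission at 667 nm and signal to noise over triplicate slides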
# [4] = system: Fibrinogen (Alexa647-labelled); test: Alexa647-fibrinogen binding to printed small molecules – biochemical, small-molecule microarray, 635/667 nm fluorescence, artefact control for SMM control-protein annotation, profiling panel (AID 1131); conditions: fibrinogen-A647 binding fluorescence, higher = more signal;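 note: z-score merges 667 nm fluorescence with per-spot signal-to-noise over triplicate slides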
# [5] = molecular target: Follistatin (Homo sapiens) (UniProt P19883); test: FST protein binding to printed compounds – biochemical, small-molecule microarray, 635/667 nm fluorescence, primary screen (AID 1132); conditions: 635 nm fluorescence, higher = more signal
# [6] = molecular target: Fibroblast growth factor 2 (Homo sapiens) (UniProt P09038); test: basic fibroblast growth factor binding to printed compounds – biochemical, small-molecule microarray, 635/667 nm fluorescence, primary screen (AID 1133); conditions: FGF2, fluorescence 635/667, higher = more signal
# [7] = JC-1 mitochondrial potential readout, lung cancer cells – cell-based, A549, JC-1 fluorescence, basal, 24 h, 100 nL, profiling panel (AID 1138); conditions: higher = more signal;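 note: A549 lung adenocarcinoma cells under basal conditions with no added stimulus; test concentration not given here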
# [8] = system: Lefty1; test: Lefty1 protein binding to printed compounds – biochemical, small-molecule microarray, 635/667 nm fluorescence, primary screen (AID 1139); conditions: fluorescence 635/667, higher = more signal
# [9] = system: wheat germ agglutinin (Triticum aestivum), Alexa647-labelled; test: Alexa647-WGA lectin binding to printed small molecules – biochemical, small-molecule microarray, 635/667 nm fluorescence, artefact control for SMM control-protein annotation, profiling panel (AID 1140); conditions: WGA-A647 binding, 635 nm fluorescence, higher = more signal;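 note: score merges 667 nm feature emission with signal to noise over triplicate slides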
# [10] = molecular target: Luciferin 4-monooxygenase (Photinus pyralis) (UniProt P08659); test: inhibition of purified Photinus pyralis luciferase – biochemical, luminescence, purified enzyme, 2006 set, primary screen (AID 1141); conditions: purified firefly luciferase, SteadyGlo luminescence, 30 min; higher = more signal, called active from +8 up or from −8 down;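 note: cell-free assay with purified firefly luciferase at 100 ng per well in PBS; test concentration not given here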
# Sequence of Luciferin 4-monooxygenase (Photinus pyralis) (P08659 whole entry, looked up): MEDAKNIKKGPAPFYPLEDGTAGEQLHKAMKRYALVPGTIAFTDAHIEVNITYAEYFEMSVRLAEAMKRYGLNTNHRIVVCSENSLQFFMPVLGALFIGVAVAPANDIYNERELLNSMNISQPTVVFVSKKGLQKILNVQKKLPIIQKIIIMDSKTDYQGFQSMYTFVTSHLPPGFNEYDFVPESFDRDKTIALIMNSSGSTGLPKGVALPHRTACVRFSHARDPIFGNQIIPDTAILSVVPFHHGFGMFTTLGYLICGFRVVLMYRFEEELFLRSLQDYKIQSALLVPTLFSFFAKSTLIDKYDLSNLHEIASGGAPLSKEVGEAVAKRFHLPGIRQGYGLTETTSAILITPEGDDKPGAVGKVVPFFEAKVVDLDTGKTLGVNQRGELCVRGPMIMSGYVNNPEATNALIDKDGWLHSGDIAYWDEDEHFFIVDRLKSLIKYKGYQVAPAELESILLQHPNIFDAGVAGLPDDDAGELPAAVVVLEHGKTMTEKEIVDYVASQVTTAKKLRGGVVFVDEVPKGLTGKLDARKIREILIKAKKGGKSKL
# Sequence of Fibroblast growth factor 2 (Homo sapiens) (P09038 whole entry, looked up): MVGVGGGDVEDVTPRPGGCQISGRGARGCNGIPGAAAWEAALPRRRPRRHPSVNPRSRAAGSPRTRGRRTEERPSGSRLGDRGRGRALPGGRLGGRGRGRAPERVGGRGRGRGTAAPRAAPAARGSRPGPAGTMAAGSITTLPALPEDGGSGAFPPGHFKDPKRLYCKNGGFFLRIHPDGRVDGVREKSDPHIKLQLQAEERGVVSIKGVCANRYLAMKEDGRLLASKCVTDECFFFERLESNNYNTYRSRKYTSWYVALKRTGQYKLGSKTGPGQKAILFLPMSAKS
# Sequence of Follistatin (Homo sapiens) (P19883 whole entry, looked up): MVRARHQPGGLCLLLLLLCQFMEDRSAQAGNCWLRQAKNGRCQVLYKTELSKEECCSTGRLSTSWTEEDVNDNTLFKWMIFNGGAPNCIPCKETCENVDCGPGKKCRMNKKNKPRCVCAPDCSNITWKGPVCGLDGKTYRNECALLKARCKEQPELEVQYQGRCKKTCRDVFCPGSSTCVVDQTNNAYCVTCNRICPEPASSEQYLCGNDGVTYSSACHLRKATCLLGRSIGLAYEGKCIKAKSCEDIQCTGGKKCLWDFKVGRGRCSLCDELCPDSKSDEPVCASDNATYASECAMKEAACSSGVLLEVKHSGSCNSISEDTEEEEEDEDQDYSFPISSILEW
# Sequence of Focal adhesion kinase 1 (Homo sapiens) (Q05397 whole entry, looked up): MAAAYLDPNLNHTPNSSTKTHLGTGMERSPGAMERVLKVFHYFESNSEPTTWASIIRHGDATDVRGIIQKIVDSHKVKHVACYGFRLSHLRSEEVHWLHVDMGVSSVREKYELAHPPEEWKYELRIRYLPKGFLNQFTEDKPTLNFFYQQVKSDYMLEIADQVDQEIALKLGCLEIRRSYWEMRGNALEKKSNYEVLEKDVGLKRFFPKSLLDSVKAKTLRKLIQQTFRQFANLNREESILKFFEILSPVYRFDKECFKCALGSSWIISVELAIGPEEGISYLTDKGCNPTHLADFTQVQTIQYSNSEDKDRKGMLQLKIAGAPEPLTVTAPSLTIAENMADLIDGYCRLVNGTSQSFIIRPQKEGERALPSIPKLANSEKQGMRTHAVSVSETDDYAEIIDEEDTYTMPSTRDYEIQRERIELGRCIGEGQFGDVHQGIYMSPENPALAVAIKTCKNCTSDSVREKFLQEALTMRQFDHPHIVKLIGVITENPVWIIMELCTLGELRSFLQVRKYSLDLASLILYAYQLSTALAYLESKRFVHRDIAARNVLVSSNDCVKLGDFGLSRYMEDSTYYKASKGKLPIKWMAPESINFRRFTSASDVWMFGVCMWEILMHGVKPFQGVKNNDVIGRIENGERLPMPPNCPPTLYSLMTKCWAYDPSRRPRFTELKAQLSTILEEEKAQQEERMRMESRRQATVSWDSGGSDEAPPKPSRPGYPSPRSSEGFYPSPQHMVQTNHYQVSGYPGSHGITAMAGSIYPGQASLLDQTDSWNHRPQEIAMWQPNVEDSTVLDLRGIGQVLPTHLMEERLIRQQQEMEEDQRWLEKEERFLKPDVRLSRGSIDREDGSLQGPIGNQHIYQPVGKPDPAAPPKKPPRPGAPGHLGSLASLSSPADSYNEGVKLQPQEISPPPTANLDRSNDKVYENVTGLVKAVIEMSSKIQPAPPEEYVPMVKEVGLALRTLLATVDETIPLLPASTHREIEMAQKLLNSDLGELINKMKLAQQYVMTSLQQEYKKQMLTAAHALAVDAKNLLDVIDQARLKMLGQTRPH
SMILES,composite z-score [1],composite z-score [2],composite z-score [3],composite z-score [4],composite z-score [5],composite z-score [6],z-score [7],composite z-score [8],composite z-score [9],z-score [10]
COc1cccc(C[C@H]2C[C@@H](CO[Si](C(C)C)(C(C)C)C(C)C)N3C(=O)[C@]4(C(C)=O)O[C@]23[C@H]2C(=O)N(C)C(=O)[C@H]24)c1,0.786,1.04,0.353,0.674,0.9,0.865,1.51,1.19,0.425,0.216 (inactive)
O=C1O[C@H](c2ccccc2)[C@H](c2ccccc2)N2[C@H]1[C@@H](C(=O)N1CCCCCCC1)[C@]1(C(=O)Nc3ccccc31)[C@H]2c1ccc(O)cc1,3.64,1.34,3.9,0.514,1.55,1.54,0.0754,1.85,1.77,-0.809 (inactive)
COc1ccc(C(=O)Nc2ccc(CN3C(=O)[C@@]4(O[C@@H](CC(=O)N5Cc6ccccc6C[C@H]5CO)[C@H]([Si](C)(C)c5ccc(OC)cc5)[C@H]4C)c4ccccc43)cc2)cc1,0.299,1.13,1.2,0.724,1.33,1.33,1.29,1.62,0.365,0.0093 (inactive)
O=C1C2C=CC(C(O)c3cccc4ccccc34)N(Nc3ccccc3)C2C(=O)N1c1ccccc1 (stereo not given),2.24,1.17,1.99,0.971,1.23,0.729,-0.39,0.576,0.753,-1.05 (inactive)
NC(=O)[C@H]1[C@@H]2C(=O)O[C@@H](c3ccccc3)[C@@H](c3ccccc3)N2[C@@H](c2ccc(O)cc2)[C@]12C(=O)Nc1ccc(C#CC3(O)CCCCCC3)cc12,1.55,1.23,0.505,0.946,1.24,1.58,-1.43,0.889,0.949,0.268 (inactive)
C=CCC(OC(C)=O)[C@@H]1[C@@H](N(Cc2ccc(-c3ccccc3)cc2)C(=O)Cc2ccc(OC)cc2)c2cc(OCCCO)ccc2N1C(=O)c1ccc(-c2ccccc2)cc1 (stereo not given in full),-0.163,0.152,0.855,0.137,0.409,-0.0805,2.32,0.182,0.495,-0.663 (inactive)
CC(C)(C)OC(=O)CC[C@]1(C(=O)O)COC(c2ccc(OCCCO)cc2)=N1,0.541,-0.173,-0.108,0.68,-0.747,-1.23,0.352,-0.552,0.62,-0.306 (inactive)
CC(=O)NCCCC[C@@H]1NC(=O)[C@@H]2C[C@H](C(=O)NCCCC[N+](C)(C)C)[C@H](c3cccc(OCCO)c3)N2C1=O,1.5,-0.411,0.164,-1.39,1.4,1.57,-0.251,0.512,0.994,0.0595 (inactive)
CCOC(=O)C[C@H]1[C@H](OC(=O)Cc2ccc3c(c2)OCO3)[C@@H](NC(=O)c2ccccc2)c2cc(OCCCO)ccc2N1C(=O)c1ccc2ccccc2n1,0.0936,0.445,-0.0584,0.204,0.166,0.77,0.925,0.447,0.473,-1.43 (inactive)
CCN(CC)c1ccc(N2CC=CC34O[C@@H]5/C=C\CCCOC(=O)C5[C@H]3C(=O)N(CCCCCO)[C@@H]4C2=O)cc1 (stereo not given in full),-0.617,-1.39,-0.722,-2.57,-0.785,-1.26,0.965,-0.758,-1.19,-0.918 (inactive)
COCCCNC(=O)[C@@H]1c2ccccc2C(=O)N(Cc2cc(F)cc(C(F)(F)F)c2)[C@H]1c1ccc(CO)cc1,-0.669,-1.06,-0.751,-1.81,-0.252,-0.94,0.261,-0.584,0.373,-0.646 (inactive)
C=CC[C@@]1(C(=O)NCC(O)CO)N=C(c2ccc(OCCCO)cc2)O[C@@H]1c1ccccc1 (stereo not given in full),1.98,0.932,0.307,0.543,1.44,1.02,1.01,0.0457,1.27,-1.31 (inactive)
COC(=O)[C@H]1N=C(c2ccc(OCCCO)cc2)O[C@H]1c1ccccc1CN=[N+]=[N-],0.96,-0.189,0.605,0.825,0.107,-0.372,0.758,-0.139,0.434,-8.1 (active)
[N-]=[N+]=Nc1ccccc1[C@@H]1OC(c2ccc(OCCCO)cc2)=N[C@]1(CCS(=O)(=O)c1ccccc1)C(=O)NCc1ccccc1,1.13,0.742,1.03,0.982,1.3,1.06,0.27,-0.141,1.2,-11.9 (active)
COc1ccc([Si](C)(C)[C@H]2[C@H](CCO)O[C@@]3(C(=O)N(Cc4cccc(N5CCOC5=O)c4)c4ccccc43)[C@@H]2C)cc1,0.56,1.13,0.413,0.708,0.433,0.203,0.00631,0.729,0.63,-0.0833 (inactive)
COC(=O)c1ccc(OC)c(/C=C\CC(CCc2ccccc2)OC(C)=O)c1 (stereo not given),-0.281,-0.133,0.377,-0.177,0.457,-0.293,0.293,0.222,0.476,-0.558 (inactive)
Cc1cc(C)c(C(O)C2C=CC3C(=O)N(c4ccccc4)C(=O)C3N2Nc2ccc([N+](=O)[O-])cc2)c(C)c1 (stereo not given),0.945,1.22,0.434,1.02,1.08,0.504,-0.712,0.648,0.71,1.12 (inactive)
[N-]=[N+]=NCc1ccccc1[C@H]1OC(c2ccc(OCCCO)cc2)=N[C@@]1(Cc1ccccc1)C(N)=O,1.85,1.24,0.5,1.04,0.405,-0.135,2.44,-0.572,1.37,-1.89 (inactive)
COc1ccccc1CN1C(=O)c2ccccc2[C@@]2(Cc3ccccc3N(C3CC3)C2=O)[C@@H]1c1ccc(CO)cc1,0.131,-1.12,-0.175,-0.248,0.253,-1.17,0.111,-0.154,-0.0487,-0.379 (inactive)
CCCC=C(CCC)[C@@H](NS(=O)(=O)CC)c1ccccc1,0.365,1.18,0.655,0.976,0.322,0.152,-1.72,-0.346,0.265,2.1 (inactive)
C[N+](C)(C)CCCC[C@@H]1NC(=O)[C@H]2C[C@@H](C(=O)NCCCCCCN)[C@@H](c3cccc(OCCO)c3)N2C1=O,0.711,1.21,0.209,0.704,1.4,1.51,-0.798,1.67,1.13,0.815 (inactive)
O=C1O[C@H](c2ccccc2)[C@H](c2ccccc2)N2[C@H]1[C@@H](C(=O)N1CCCCCCC1)[C@]1(C(=O)Nc3ccc(C#CCCO)cc31)[C@H]2c1ccc(OCCO)cc1,2.99,1.36,5.23,0.97,1.52,1.27,-0.421,1.92,1.64,-0.264 (inactive)
CN(C)C(=O)[C@@]1(CCC(=O)OC(C)(C)C)N=C(c2ccc(OCCCO)cc2)O[C@H]1c1ccccc1N=[N+]=[N-],0.546,1.32,0.162,1.04,1.45,1.58,1.15,0.722,1.01,-7.12 (inactive)
[N-]=[N+]=NCc1ccccc1[C@H]1OC(c2ccc(OCCCO)cc2)=N[C@@]1(Cc1ccccc1N=[N+]=[N-])C(=O)N1CCCCC1,2.35,1.23,0.529,0.974,1.34,1.56,2.16,0.68,0.681,-1.9 (inactive)
O=C1N(Cc2ccccc2)c2ccccc2[C@H]2OC(c3ccc(OCCCO)cc3)=N[C@@]12CCS(=O)(=O)c1ccccc1,1.68,1.25,1.06,0.984,1.2,1.36,-1.26,0.689,0.726,-0.202 (inactive)
CCC[C@@H]1C[C@@]1(CCC)[C@@H](NC(=O)c1cccs1)c1ccc(Cl)cc1,-0.449,-0.375,-0.352,0.7,-1.42,-0.639,-0.101,-1.69,0.152,-2.2 (inactive)
CC(C)N1CC=CC23O[C@@H]4C=CCOC(=O)[C@@H]4[C@H]2C(=O)N(CCCCCCO)[C@@H]3C1=O (stereo not given in full),-0.249,-0.407,-0.181,-1.66,-0.663,-1.19,-0.525,-0.0359,0.666,0.287 (inactive)
Cc1ccc(S[C@]2(C(=O)NCCN3CCOCC3)CC(=O)N(C3Cc4ccccc4C3)[C@@H]2c2ccc(CO)cc2)cc1,1.22,0.0419,0.82,-0.778,-0.135,-0.592,0.161,-1.47,-0.278,0.54 (inactive)
Cc1ccc(S[C@]2(C(=O)O)CC(=O)N(C3CCCCC3)[C@@H]2c2ccc(CO)cc2)cc1,2.04,1.16,0.552,0.991,0.271,0.257,0.991,-0.776,0.899,0.186 (inactive)
